Experimental findings from PubChem BioAssay (NCATS) are described below.

Where “and” joins values, the source holds several entries; their conditions need not be identical. Identical values can stand only once. Inconclusive results are not listed. Calls of active or inactive are those of the source. Calls follow the shape of the dose curve; as a rule, active = well fitted cell-killing curve with a large enough effect; inconclusive = small, poorly fitted or top-dose-only effect; inactive = no such curve, though single readings can be large or run the other way.
Potency is read from the fitted curve at half-maximal effect.

This assay can be described thus: qHTS of pediatric cancer cell lines to identify multiple opportunities for drug repurposing: Confirmatory screen for U-2 OS cells (AID 1347122). Also: nearly all actives have a fitted effect of over 65% in size. The note with it: U-2 OS osteosarcoma cell viability; series mostly up to 45.9 µM. An excerpt:
Drug repurposing or repositioning has been offered as a strategy for drug development in oncology programs. This approach has special potential for childhood cancers and other rare or orphan diseases, where the expected return on new drug development has been a disincentive to pharmaceuticals.
In this project we exploit the poly-pharmacology of drugs to discover new indications via phenotypic screening of a panel of 19 well-characterized cell lines derived from solid tumors seen in children and adolescents. The goal is to identify approved drugs with previously unrecognized anticancer properties that has the potential to reveal new mechanisms and biological processes involved in carcinogenesis or drug resistance. We employed a titration-based paradigm (quantitative high-throughput screening or qHTS), where all compounds were tested at multiple concentrations for their effect on cell viability. Concentration-response curves (CRCs) were derived directly from the primary screen, and both potency and efficacy values were used to identify compounds with robust bioactivity profiles. We screened the NIH Chemical Genomics Center (NCGC) Pharmaceutical Collection (NPC) and Mechanism Interrogation Plate (MIPE) small molecule collections of approved and investigational compounds against these cell lines; and measured metabolically active cells after 48 hours of compound treatment as a proxy for cell viability.
Assay Submitter: Nathalia J. Martinez, National Center for Advancing Translational Sciences, National Institutes of Health, Rockville, MD, USA; email: natalia.martinez@nih.gov
[1] Shen, M et al. Quantitative high-throughput phenotypic screening of pediatric cancer cell lines identifies multiple opportunities for drug repurposing. Oncotarget 2017 Dec 19;9(4):4758-4772. PMID 29435139.
The cells were obtained from University of North Carolina (UNC), Pediatric Preclinical Testing Program (PPT), and Coriell Institute (CI).
qHTS cell viability assay:
Cells were assayed in growth media at a density of 500-1,000 cells/well. Five microliters of cells were dispensed into 1,536-well, white, solid-bottom, TC-treated plates (Greiner Bio One) using a multidrop dispenser and incubated at 37 degrees C, 5% CO2, under a humidified atmosphere for 5 hours. Twenty-three nanoliters of compounds and controls (neutral control DMSO or positive control bortezomib at final concentration of 2.3 µM) were subsequently transferred by Kalypsys pintool. For primary screens, the MIPE collection was tested at 11-point dilutions (final concentrations range from 0.78 nM to 46 µM) and the NPC collection at 8-point dilutions (final concentrations range from 0.59 nM to 46 µM). Compounds tested in follow-up screens were assayed at 11-point dilutions. Cells were incubated for 48 hours, followed by addition of 3 µL of CellTiter-Glo (Promega). After a 15 min incubation at room temperature, samples were analyzed for luminescence intensity using a ViewLux High-throughput CCD imager equipped with clear filters.
In general terms: Quantitative high-throughput screening tests each substance at several concentrations.
As to `CC=C(C)C(=O)O[C@H]1C(C)=C[C@]23C(=O)[C@@H](C=C(CO)[C@@H](O)[C@]12O)[C@H]1[C@@H](C[C@H]3C)C1(C)C`, the Potency is 0.0233 µM (active).

As for `COc1ccc(-c2coc3cc(O)cc(O)c3c2=O)cc1`, the Potency result is “inactive”.

`Cc1nnc(C(C)C)n1C1C[C@H]2CC[C@@H](C1)N2CC[C@H](NC(=O)C1CCC(F)(F)CC1)c1ccccc1` (stereo partly specified): the Potency result was “inactive”. `O=C(Nc1cccc(Br)c1)c1cccc(S(=O)(=O)N2CCCCCC2)c1`: the Potency result was “inactive”. To `CC1(C)CCC2=C(O1)c1ccccc1C(=O)C2=O` belongs 23.3 µM (active); to `O=c1cc(-c2ccc(O)cc2)oc2cc(O)cc(O)c12`, “inactive”; to `COc1cc2nc(-c3ccc(N4CCN(C)CC4)cc3)nc(NCCN3CCOCC3)c2cc1OC`, 0.261 µM (active). Under `COc1cc2ncnc(Nc3ccc(F)c(Cl)c3)c2cc1OCCCN1CCOCC1` stands 26.9 µM (active); under `OC[C@H]1O[C@@H](n2cnc3c2NC=NC[C@@H]3O)C[C@H]1O`, “inactive”. Under `COc1ccc(-c2nc(N3CCOCC3)c3sc(CN(C)c4ncc(C(=O)NO)cn4)cc3n2)cn1` stands 0.522 µM (active). As for `Cc1cc(OCCCc2c(C(=O)O)n(Cc3cccnc3)c3c(-c4c(COc5ccc(N6CCN([S+](C)(=O)[O-])CC6)cc5)nn(C)c4C)cccc23)cc(C)c1Cl`, the Potency was 2.61 µM (active). Under `O=C1c2ccccc2-[n+]2ccc3c([nH]c4ccccc43)c21` stands 1.17 µM (active); under `CC(C)(C(=O)NCC(F)(F)C(F)(F)F)C(=O)N[C@@H]1C(=O)Nc2ccccc2-c2ccccc21`, “inactive”. To `CC1(C)S[C@H]2[C@H](NC(=O)[C@@H](N)c3ccc(O)cc3)C(=O)N2[C@@H]1C(=O)O` belongs “inactive”; to `COc1cccc(-c2cc(=O)c3ccccc3o2)c1N`, “inactive”; to `CC[C@]1(O)C[C@@H]2CN(CCc3c([nH]c4ccccc34)[C@@](C(=O)OC)(c3cc4c(cc3OC)N(C)[C@H]3[C@@](O)(C(=O)OC)[C@H](OC(C)=O)[C@]5(CC)C=CCN6CC[C@]43[C@@H]65)C2)C1`, 369 nM (active) and 1.17 µM (active). To `CO[C@H]1C(=O)[C@]2(C)[C@@H](OC)C[C@H]3OC[C@@]3(OC(C)=O)[C@H]2[C@H](OC(=O)c2ccccc2)[C@]2(O)C[C@H](OC(=O)[C@H](O)[C@@H](NC(=O)OC(C)(C)C)c3ccccc3)C(C)=C1C2(C)C` belongs 0.0185 µM (active).

As for `O=C(NCc1ccncc1)C12C[C@H]3C[C@@H](C1)CC(c1ccc(Cl)cc1)(C3)C2`, the Potency is 26.1 µM (active). To `Nc1ncnc2c1ncn2[C@@H]1O[C@@H](CO)[C@H](O)[C@H]1O` belongs “inactive”; to `CCOc1ccc(Nc2nc(-c3c(C)nc4ccccn34)cs2)cc1`, 0.165 µM (active); to `O=C1C(Cl)=C(NCCN2CCOCC2)C(=O)c2ncccc21`, 1.65 µM (active). To `CC1(C)O[C@H]2C[C@@H]3[C@H]4CCC5=CC(=O)C=C[C@]5(C)[C@@]4(F)[C@@H](O)C[C@]3(C)[C@]2(C(=O)CO)O1` belongs “inactive”; to `CN(C)C1CCN(C(=O)c2ccc(NC(=O)Nc3nc(N4CCOCC4)nc(N4CCOCC4)n3)cc2)CC1`, 3.69 µM (active); to `CC(=O)O[C@]1(C(C)=O)CC[C@@H]2[C@@H]3C[C@H](C)C4=CC(=O)CC[C@]4(C)[C@H]3CC[C@@]21C`, “inactive”.

On to `CC1(C)CCC[C@@]2(C)[C@@H]1CC[C@@]1(C)OC(=O)C[C@H]21`, for which the Potency result is “inactive”. Under `NC1=N[C@@]2(c3cc(NC(=O)c4ccc(F)cn4)ccc3F)COC[C@@H]2CS1` stands “inactive”.

Consider `CC[C@]1(O)C[C@@H]2CN(CCc3c([nH]c4ccccc34)[C@@](C(=O)OC)(c3cc4c(cc3OC)N(C=O)[C@@H]3C45CCN4CC=C[C@](CC)([C@H]45)[C@@H](OC(C)=O)[C@]3(O)C(=O)OC)C2)C1` (stereo partly specified), for which the Potency result was “inactive”. To `COc1cc(N2CCC(N3CCN(C)CC3)CC2)ccc1Nc1ncc(Cl)c(Nc2ccccc2S(=O)(=O)C(C)C)n1` belongs 0.465 µM (active); to `CC(=O)Nc1ccc([C@H](C)C(=O)Nc2ncc(C(C)C)s2)cc1`, 1.47 µM (active). Under `CN[C@@H](C)C(=O)N[C@H]1CN(C(=O)CC(C)C)CC[C@H]2CC[C@@H](C(=O)NC(c3ccccc3)c3ccccc3)N2C1=O` stands “inactive”; under `N[C@@]1(C(=O)O)CS(=O)(=O)[C@H]2[C@H](C(=O)O)[C@H]21`, “inactive”; under `CCc1ccc(OCc2ccccc2C(=O)Nc2ccc3nc(C)cc(N)c3c2)cc1`, 8.27 µM (active).

Turning to `NS(=O)(=O)c1cccc2c1C(=O)c1cccc(O)c1C2=O`, the Potency is 1.04 µM (active). Under `CC(C)n1nc(-c2ccc3oc(N)nc3c2)c2c(N)ncnc21` stands 0.0928 µM (active); under `Oc1ccc(C2CCN(c3ccnc4ccccc34)CC2)cc1O`, 2.93 µM (active); under `CO[C@H]1C[C@@H]2CC[C@@H](C)[C@@](O)(O2)C(=O)C(=O)N2CCCC[C@@H]2C(=O)O[C@H]([C@H](C)C[C@@H]2CC[C@H](OP(C)(C)=O)[C@H](OC)C2)CC(=O)[C@H](C)C=C(C)[C@@H](O)[C@@H](OC)C(=O)[C@H](C)C[C@H](C)C=CC=CC=C1C`, 14.7 µM (active).
